About 83,000 compounds went through this panel and 20% of them were active in at least one assay; those are over-represented in the sample as a whole.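 Cell lines were cultured in 96-well plates, exposed to a single compound concentration, and assessed for percent growth 48 hours later.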 A number with no mark means an inactive call. Active and inactive are the calls of the source. Rule for the calls: active = growth percent below 10; inactive = the rest.
Experiments:
Experiment in all cases: NCI-60 one-dose screen, 48 h (100 = growth as untreated, 0 = no growth, -100 = all killed)
Conditions in all cases: 10 µM unless noted
[1] = tested on: SR leukemia
[2] = tested on: RPMI-8226 leukemia
[3] = tested on: OVCAR-8 ovarian
[4] = tested on: OVCAR-5 ovarian
[5] = tested on: OVCAR-4 ovarian
[6] = tested on: SK-OV-3 ovarian
[7] = tested on: IGROV1 ovarian
[8] = tested on: OVCAR-3 ovarian
[9] = tested on: HS 578T breast
[10] = tested on: NCI/ADR-RES ovarian
[11] = tested on: T-47D breast
[12] = tested on: BT-549 breast
[13] = tested on: MDA-MB-435 melanoma
[14] = tested on: SW-620 colon
[15] = tested on: MCF7 breast
[16] = tested on: HCC-2998 colon
[17] = tested on: KM12 colon
[18] = tested on: HCT-116 colon

| Structure (SMILES) | growth [1] | growth [2] | growth [3] | growth [4] | growth [5] [%] | growth [6] [%] | growth [7] | growth [8] | growth [9] | growth [10] | growth [11] | growth [12] | growth [13] | growth [14] | growth [15] | growth [16] [%] | growth [17] | growth [18] |
| --- | --- | --- | --- | --- | --- | --- | --- | --- | --- | --- | --- | --- | --- | --- | --- | --- | --- | --- |
| CC1(C)CC[C@]2(C(=O)O)CC[C@]3(C)C(=CC[C@@H]4[C@@]5(C)Cc6c([nH]c7ccccc67)C(C)(C)[C@@H]5CC[C@]43C)[C@@H]2C1 | 41.3% | 23.2% | 35% | 80.9% | 36.8 | 62.4 | 58% | 37.2% | 75.2% | 34.2% | 49.5% | 61.5% | 79.3% | 23.1% | 19.4% | 38.7 | 17.7% |  |
| COc1cc2nc(-c3ccc(Cl)cc3)cc(OCCCN3CCCCC3)c2cc1OC | 9.98% (active) | 21% | 49.8% | 49.3% | 61.7 | 78.9 | 33.2% | 72% | 62.1% | 46.4% | 35.4% | 40.9% | -22.5% (active) | 40.8% | 45.8% |  | 44.6% | 22.9% |
| CCCCOc1ccc(/C=N/Nc2cc(C)nc3ccc(Br)cc23)cc1 | -9.77% (active) | -15.9% (active) | -50.1% (active) | 100% | 44 | 91.5 | 10% | -53% (active) | 86.8% | 83.8% | 82.5% | 99% | -4.43% (active) | -70.5% (active) | -52.1% (active) |  | -4.11% (active) | -69.6% (active) |
| CCCOc1ccc(/C=N/Nc2cc(C)nc3ccc(Cl)cc23)cc1 | -35.5% (active) | -20.2% (active) | -44.6% (active) | 96.3% | 48.5 | 89.1 | 42.1% | -27.5% (active) | 89% | 82.4% | 45.9% | 102% | -40.4% (active) | -75.5% (active) | -20.5% (active) |  | 16.5% | -74.8% (active) |
| O=C(/C=C/c1ccc(Cl)cc1)c1ccc(NC(=O)N2CCN(c3cc4c(cc3F)c(=O)c(C(=O)O)cn4C3CC3)CC2)cc1 | 22% | 79.1% | 65.3% | 103% | 99.2 | 99.1 | 89.2% | 93.8% | 86.7% | 99.8% | 76.4% | 52.2% | 98.8% | 97.2% | 22.6% |  | 85.8% | 11.8% |
| CCc1ccc(CNc2ccc(N3CCOCC3)c(C(=O)O)c2)cc1 | 104% | 109% | 102% | 99.9% | 110 | 103 | 102% | 104% | 125% | 98.6% | 86.3% | 105% | 108% | 111% | 86.2% | 104 | 106% |  |
| O=C(N/N=C/c1ccc(Oc2ccccc2)cc1)c1cnn2c1NC(c1ccccc1)C2 (stereo not drawn) | 31% | 75.7% | 52.1% | 78% | 26.6 | 48.5 | 59.3% | -32.6% (active) | 32.3% | 68.7% | 43% | 81.1% |  | 42.1% | 17.7% | 71.8 | 44.7% | 32.2% |
| OCc1cnccc1NCCCCOc1ccc(Oc2ccccc2)cc1 | 31.7% | 24.7% | 65.1% | 84.1% | 63.2 | 87.2 | 72.7% | 66.6% | 59.6% | 65.8% | 35.4% | 62.6% |  | 49.2% | 33.2% | 89.6 | 64.8% | 31.3% |
| C=C1C(=O)O[C@H]2[C@H]1CC/C(COC(=O)NCc1c[nH]c3ccc(F)cc13)=C\CC[C@@]1(C)O[C@@H]21 | 13% | -24.4% (active) | 0.654% (active) | -30.6% (active) | 11.9 | 93.7 | -46.7% (active) | -75.6% (active) | 50% | 59.7% | -58.3% (active) | -51.6% (active) | -63.5% (active) |  | 22.4% | 68.3 | 33.5% | -86.7% (active) |
| CN1CCN(C(=O)[C@]23CCC(C)(C)C[C@H]2C2=CC[C@@H]4[C@@]5(C)C/C(=C/c6cccnc6)C(=O)C(C)(C)[C@@H]5CC[C@@]4(C)[C@]2(C)CC3)CC1 | 15.5% | 19.1% | 54% | 100% | 58.1 | 83.8 | 85.6% | 52.7% | 54.2% | 59.1% | 34.5% | 82% | 59.1% |  | 22.9% | 66.6 | 55.1% | 20% |
| N#C/C(=C\c1ccc(Cl)cc1)n1nnc2cc(F)c(F)cc21 | 5.64% (active) | -34.1% (active) | 13.3% | 22.2% | 17.6 | 88.7 | 6.69% (active) | -0.889% (active) | 13.6% | 17.6% | 19.8% | 11.7% | 5.95% (active) |  | 12% | 16.8 | 16.2% | -11.6% (active) |
| NS(=O)(=O)c1ccc(Cn2c(SCC(=O)N/N=C/c3ccccc3O)nc3ccccc3c2=O)cc1 | 26.6% | 49.7% | 44.3% | 68.4% | 40.7 | 73 | 62.3% | 13.4% | 71.6% | 98.3% | 33.3% | 56.1% | 71.7% |  | 50% | 50.7 | 39.2% | 42.7% |
| COc1cc(C=O)ccc1OC1OC(COC(C)=O)C(OC(C)=O)C(OC(C)=O)C1OC(C)=O (stereo not drawn) | 60.7% | 92.1% | 102% | 103% | 103 | 103 | 113% | 104% | 104% | 103% | 92.4% | 102% | 107% | 99.7% | 97.3% | 108 | 103% |  |
| COc1cc(/C=N/O)nc(-c2ccccn2)c1 | 9.23% (active) | 18.7% | 17.6% | 45.3% | 22.2 | 28.6 | 19.2% | 18.2% | 65% | 4.37% (active) | 37.5% | 33.7% | 23.6% |  | 15.9% | 26.4 | 23% | 20.9% |
| N/C(=N\C(N)=N\c1nc2ccccc2s1)c1ccnc(Br)c1 | 25% | 23.6% | 33.8% | 89.4% | 59.1 | 29.6 | 25.8% | 9.06% (active) | 19.3% | 20.1% | 54.3% | 41.9% | -25.2% (active) |  | 16.6% | 70.3 | 23.9% | 20.2% |
| CCN(CC)CCOc1ccc(NC(=O)C(C(C)C)N2C(=O)/C(=C/c3ccc(Br)cc3)SC2=S)cc1 (stereo not drawn) | -42% (active) | 19.5% | 25.6% | 66.4% | 70.5 | 113 | 82.2% | 94% | 84.2% | 80% | 93.1% | 110% | 97% |  | 19.3% | 73 | 99.4% | -24.8% (active) |
| O=S(=O)(NCCNc1nccc(-c2c(-c3cccc(O)c3)nc3occn23)n1)c1ccc(Cl)cc1 | 106% | 105% | 105% | 143% | 126 | 99.8 | 95% | 113% | 108% | 109% | 91.7% | 116% |  | 125% | 82% | 135 | 91.3% | 87.6% |
| C[C@@H](Nc1ncnc2ccc(-c3cnc(N)nc3)cc12)c1ccc(F)cc1 | 85.3% | 83.6% | 78.1% | 44.6% | 74.3 | 103 | 28.7% | 69.2% | 69.2% | 86% | 67.8% | 69.3% | 95.3% |  | 82.5% | 87.1 | 98.7% | 85.3% |
| CCCCCCCCO/N=C\c1c2c(O)c3c(O)c(C)c4c(c3c1O)C(=O)C(C)(O/C=C\C(OC)C(C)C(OC(C)=O)C(C)C(O)C(C)C(O)C(C)/C=C\C=C(\C)C(=O)N2)O4 (stereo not drawn) | 6.26% (active) | 9.95% (active) | 24% | 48.8% | 29.4 | 30.5 | 23.4% | 22.2% | -2.52% (active) | 32.1% | 30.5% | 45.9% | 13.5% |  | 21.7% | 14.7 | 17.1% | 11.6% |

Reference: PubChem BioAssay (NCI)
